The list is not random: actives were taken first. Their share in the collection is about 18%.
HepG2 tox: kills HepG2 cells in TGF-b inhibitor counter-screen | HepG2 CAGA-GFP viability, ATP luminescence, 18 h | Potency, µM (highest dose often 46.1 µM), most hits filed as cytotoxic | AID 588856 | hit rate 0.76% among 410,000
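HepG2 CAGA-GFP cells (1000/well, DMEM with 1% FBS) received compound, then TGF-beta at 500 pg/mL final, and were incubated 18 hours at 37 degrees C. Viability was read by CellTiter-Glo luminescence. Media-only wells were set as complete cell-killing and DMSO as no toxicity.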
TDP1 block: inhibitors of human tyrosyl-DNA phosphodiesterase TDP1; recombinant TDP1, AlphaScreen DNA substrate cleavage; hit rate 0.28% among 350,000; Potency, µM (top dose mostly 130 µM), most hits filed as inhibitors; Q9NUW8; AID 485290; further: nearly all actives have a fitted effect of over 40% in size
Target sequence (Q9NUW8 whole entry, looked up): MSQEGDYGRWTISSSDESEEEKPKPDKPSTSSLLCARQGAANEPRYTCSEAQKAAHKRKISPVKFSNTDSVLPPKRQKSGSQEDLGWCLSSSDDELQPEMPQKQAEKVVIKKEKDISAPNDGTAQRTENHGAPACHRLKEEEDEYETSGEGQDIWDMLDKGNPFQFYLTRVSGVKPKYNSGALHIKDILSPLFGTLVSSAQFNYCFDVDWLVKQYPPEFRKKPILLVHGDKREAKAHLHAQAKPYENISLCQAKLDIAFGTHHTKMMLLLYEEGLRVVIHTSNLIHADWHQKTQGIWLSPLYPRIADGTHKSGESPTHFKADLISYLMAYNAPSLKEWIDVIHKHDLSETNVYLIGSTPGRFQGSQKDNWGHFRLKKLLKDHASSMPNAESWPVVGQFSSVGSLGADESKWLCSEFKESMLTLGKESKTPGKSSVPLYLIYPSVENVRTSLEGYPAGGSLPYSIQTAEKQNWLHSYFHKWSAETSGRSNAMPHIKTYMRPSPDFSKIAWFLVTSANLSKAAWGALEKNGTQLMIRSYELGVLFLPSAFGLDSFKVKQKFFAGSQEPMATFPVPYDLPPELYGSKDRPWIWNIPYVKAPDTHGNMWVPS
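Compounds were preincubated with Tdp1 (1 nM final) for 15 min at room temperature before substrate (15 nM final) started a 5 min reaction; beads (10 ug/ml final) were then added for 10 min before AlphaScreen detection.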
IL1B secr inh: inflammasome signaling inhibition, IL-1 beta readout | THP-1 LPS/ATP IL-1B secretion, AlphaLISA, 16 h; active compounds read low | activity change, % at 57.5 µM | hit rate 4.7% among 360,000 | AID 743279; in the data active means activity change below about -50%; inconclusive means mostly about -30% to -49%
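Secreted IL-1B measured by AlphaLISA bead assay after 16 h compound exposure of THP-1 cells; compounds (final up to 57.5 uM) added 1 h before LPS (250 ng/mL) and ATP (1.25 mM) stimulation; lower signal means less secretion.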
TDP1 cell noCPT: qHTS for Inhibitors of human tyrosyl-DNA phosphodiesterase 1 (TDP1): qHTS in cells in absence of CPT. DT40 Tdp1-/- hTDP1 cells, no CPT, ATP luminescence, 48 h. Potency, µM (top dose mostly 46.2 µM), hits mostly inhibitors. hit rate 15% among 420,000; further: nearly all actives have a fitted effect of over 55% in size
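No-CPT arm: Tdp1-/-;hTDP1 DT40 cells (400/well) plus compounds, incubated ≥48 hr at 37 °C. Readout CellTiter-Glo luminescence.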
DT40 TDP1 CPT: DT40-hTDP1 cell growth loss with CPT | chicken DT40 Tdp1-/-;hTDP1 cells + 20 nM CPT, ATP luminescence, 48 h | Potency, µM (highest dose often 46.2 µM), most hits filed as inhibitors | hit rate 12% among 420,000; further: nearly all actives have a fitted effect of over 55% in size
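Chicken DT40 Tdp1-/- cells complemented with human TDP1, 400 cells/well, exposed to compounds plus 20 nM camptothecin for at least 48 h at 37 C; viability read as ATP content by CellTiter-Glo luminescence.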
TGFb SMAD3 inh: TGF-b pathway inhibition; HepG2 CAGA-GFP TGF-b/SMAD3 reporter, GFP fluorescence, 18 h; TGF-beta stimulated, 500 pg/mL final; Potency, µM (top dose mostly 46.1 µM), most hits filed as inhibitors; hit rate 1.2% among 410,000; further: nearly all actives have a fitted effect of over 65% in size
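First, reporter cells (HEPG2 CAGA-GFP) rested 2 h at 37 degrees C. Next, compounds were pinned in and TGF-beta added to 500 pg/mL final. After 18 h, GFP was imaged per cell and summed per well.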
A number is an active result; - = inactive; ? = inconclusive; . = no result given; [ ] = remark or other dose. Unless noted, the call rests on the fitted dose curve; in most records, active means well fitted curve in the direction sought with a large enough effect; inconclusive means small, poorly fitted or top-dose-only effect, or another doubt; inactive means no such curve, though single readings can be large; an effect the other way counts as inactive or inconclusive.

SMILES	HepG2 tox	TDP1 block	IL1B secr inh	TDP1 cell noCPT	DT40 TDP1 CPT	TGFb SMAD3 inh
CC(OC(=O)c1ccncc1)C(=O)Nc1cccc([N+](=O)[O-])c1 (configuration not stated)	-	-	-	-	-	-
O=C(CSc1nnc2sc3ccccc3n12)c1ccco1	-	-	-	-	-	-
O=C(O)[C@@H]1C[C@H](C(=O)O)N1	-	-	.	.	.	-
Cc1ccc(S(=O)(=O)NCc2ccc(C(=O)N3CCN(c4ccccc4)CC3)cc2)cc1	-	-	-	?	?	-
COc1cc2c(cc1OC)C(C1C(=O)CC(C)(C)CC1=O)N(C(=O)CCl)CC2 (configuration not stated)	-	-	-	-	-	-
CCCCCc1c(-c2cccc(OC)c2)ncn1CCc1ccccc1OC	.	.	-85.5	7.31µM	8.2µM	.
NS(=O)(=O)c1cccc(NC(=O)c2cc(-c3cccs3)nc3ccccc23)c1	-	-	-	14.6µM	20.6µM	-
CCOC(=O)C1(CCOc2ccccc2)CCN(Cc2ccc(OC)cc2)CC1	-	.	?	21µM	15µM	-
NC(=O)CC(NC(=O)Cc1ccc(Cl)cc1)c1ccc(N2CCC(Cc3ccccc3)CC2)c([N+](=O)[O-])c1 (configuration not stated)	-	.	-	?	?	?
Cc1ccc(S(=O)(=O)N(CCC(=O)O)c2ccccc2)cc1	-	-	-	-	-	-
CCN(CC)CCCNc1nc2ccccc2c2[nH]c3ccc(OC)cc3c12	-	.	-98	2.9µM	5.2µM	?
OCCCn1c(C2CCCN2c2nc(-c3ccc(F)cc3)cs2)nc2cc(Cl)c(N3CCCCC3)cc21 (configuration not stated)	-	.	-	21µM	?	-
CCOC(=O)c1nn(-c2ccccc2)c(=O)c2c(N)scc12	-	-	-	15µM	8.2µM	-
COc1ccc(OCC(O)CNCCOc2ccccc2OC)c(C(C)(C)C)c1 (configuration not stated)	-	.	-73	9.2µM	10µM	13µM
CCOC(=O)C1CCN(Cc2cc(C(C)(C)C)c(O)c(C(C)(C)C)c2)CC1	-	-	?	18.4µM	?	-
COc1cc(Cl)c(CC(=O)NO)cc1OC	.	.	.	-	-	.
N#CC1=C2SCC(O)(c3ccccc3)N2C(=O)CC1c1ccccc1 (configuration not stated)	-	-	-	1.6µM	1.3µM	-
CCCNC(=O)C1(C)CCCN(Cc2ccc(Cl)cc2)C1 (configuration not stated)	-	.	-	?	?	-
COc1ccc(OC)c(/C=N/N(CCC#N)C2=NS(=O)(=O)c3ccccc32)c1	-	.	-	-	?	-
Cc1ccc(S(=O)(=O)C[C@@H]2OC[C@H](CO)N2S(=O)(=O)c2ccc(C)cc2)cc1	.	.	-	-	-	.
CN1CCN(c2ncnc3c2ncn3[C@H]2CN(Cc3ccccc3)C[C@@H](CO)O2)CC1	-	.	-	-	?	-
CC(C)c1ccc(C(=O)N2CCCCC2c2cc(C(=O)Nc3ccncc3)no2)cc1 (configuration not stated)	-	.	-	16µM	16µM	-
CCCc1cc(=O)oc2c(C)c(OC(C)C(=O)NCCN3CCOCC3)ccc12 (configuration not stated)	-	-	-	-	-	-
COc1ccc(OC)c(NC(=O)c2ccc(-c3nc(CSc4ccccc4)c(C)o3)cc2)c1	-	-	.	21µM	21µM	-
Cc1ccc(Nc2nnc(SCC(=O)Nc3cccc(S(=O)(=O)NC4=NCCCCC4)c3)s2)c(C)c1	-	-	?	26µM	?	?
SMILES	HepG2 tox	TDP1 block	IL1B secr inh	TDP1 cell noCPT	DT40 TDP1 CPT	TGFb SMAD3 inh
Cc1cccc(/C=C/c2nc3ccccc3c(=O)[nH]2)c1	-	-	-	15µM	21µM	?
COc1cc(/C=C/C(=O)OCC(=O)Nc2ccc(Cl)cn2)ccc1O	-	28.2µM	-	-	-	-
CC(=O)N(C)c1ccc(NC(=O)Nc2ccc(Cl)cc2)cc1	-	.	-	18µM	?	-
CN1C(=O)C(O)(C2COC(C)(C)CC2=O)c2cc(Br)ccc21 (configuration not stated)	-	-	-	4.6µM	5.8µM	?
COC(=O)/C=C/c1cccc([C@H]2[C@@H]3C=CC[C@@H](C)[C@@H]3C(=O)N2Cc2ccccc2)c1	-	-	-	16.4µM	23.1µM	?
Cc1n[nH]c(C)c1S(=O)(=O)N(CC(=O)Nc1ccc(C(F)(F)F)cc1)c1ccc(C(C)C)cc1	-	-	.	?	14.6µM	?
CCOC1CCCc2oc(-c3ccc(N(C)C)cc3)c(C(=O)OC)c21 (configuration not stated)	.	.	-	?	?	.
CCN(CC)C(=O)C1CCCN(c2ncnc3onc(C)c23)C1 (configuration not stated)	-	-	.	?	?	-
COc1ccc(S(=O)(=O)N(CC(=O)NC2CC3CCC2C3)c2ccccc2OC)cc1 (configuration not stated)	-	-	-	?	?	-
CC(C)NC1CCC(Nc2ccnc3cc(Cl)ccc23)CC1 (configuration not stated)	-	.	-93.2	9.2µM	6.51µM	-
Nc1ncnc2c1C(c1ccccc1)c1c(ccc3ccccc13)O2 (configuration not stated)	-	-	.	.	.	?
Cc1nn(C)c2c1c(C(F)(F)F)cc(=O)n2CC(=O)NC(C)(C)C	-	-	.	-	-	-
COc1ccc2cc(C=O)n(C)c2c1	-	-	-	-	-	-
Cn1c(=O)oc2cc(S(=O)(=O)N3CCCC(C(=O)NCc4ccc(F)cc4)C3)ccc21 (configuration not stated)	-	-	.	?	?	-
O=C1Nc2ccccc2C12Nc1ccccc1-c1nc3ccccc3n12 (configuration not stated)	-	-	-	23µM	?	-
COc1ccc(C2c3c(n(CCc4ccccc4)cnc3=N)Oc3ccc4ccccc4c32)cc1OC (configuration not stated)	.	-	.	.	.	.
Cn1c(SCC(=O)Nc2ccccc2-c2ccccc2)nnc1-c1ccco1	-	-	-	-	?	-
S=C(Nc1ccc(Cl)cc1)N1CCN(Cc2ccccc2)CC1	-	-	-	-	-	-

Screening results deposited in PubChem BioAssay by National Center for Advancing Translational Sciences (NCATS).
